Screening results (PubChem BioAssay)
This is a sample that favours compounds with a hit; in the whole collection about 1.5% have one here.
DUSP3 inh: DUSP3 (human) phosphatase inhibition; actives 0.52% (n = 290,000); P51452; inhibition, % at 13.3 µM; recombinant VHR phosphatase, pNPP absorbance; in the data active = inhibition above about 50%
Target sequence (P51452 whole entry, looked up): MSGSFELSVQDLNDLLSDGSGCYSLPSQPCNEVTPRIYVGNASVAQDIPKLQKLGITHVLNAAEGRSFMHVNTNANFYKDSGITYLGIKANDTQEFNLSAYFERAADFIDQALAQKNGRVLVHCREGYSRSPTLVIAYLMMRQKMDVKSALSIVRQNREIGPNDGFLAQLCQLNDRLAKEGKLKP
RN4220 kill: kills Staphylococcus aureus RN4220 | S. aureus RN4220 growth, OD600, 16 h | inhibition, % (test concentration not listed) | actives 0.33% (n = 330,000) | AID 1259311; in the data active = inhibition above about 85%;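 note: plate controls were untreated cells for no effect and reference antibiotic for full effect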
PriA SSB inh: K. pneumoniae PriA-SSBct interaction inhibition; inhibition, % at 33 µM; actives 0.6% (n = 430,000); AlphaScreen SSBct-PriA binding, biotinylated peptide; in the data active = inhibition mostly above about 37%, no sharp cut-off; inactive = mostly below about 20%;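 note: plate controls were negative control peptide for no effect and reference peptide for full effect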
Sa ugtP lethal: growth inhibition of S. aureus ugtP deletion strain; S. aureus RN4220 ugtP deletion, OD600 growth, 16 h; growth inhibition, % (no concentration beside the values); actives 0.54% (n = 330,000); AID 1259309; in the data active = growth inhibition above about 68%;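 note: plate controls were untreated wells for no effect and antibiotic for full effect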
CCHFV vOTU inh: CCHFV vOTU protease inhibition; inhibition, % at 11.5 µM; Pep-AMC fluorescence; actives 0.55% (n = 370,000); in the data active = inhibition above about 30%; note: 0% = vehicle wells with enzyme and 100% = no enzyme wells
* = called active by the depositor; ! = not confirmed by another sample.

How did Cc1ccc(CSc2ncnc3c2cnn3Cc2ccccc2)cc1 do in these assays?
DUSP3 inh: 39; RN4220 kill: -4; PriA SSB inh: -36; Sa ugtP lethal: 90*; CCHFV vOTU inh: -3

How did COC(=O)C1=C(C)N(c2cc(C)cc(C)c2)/C(=C/c2ccc(O)cc2)C1=O do in these assays?
DUSP3 inh: 13; RN4220 kill: 89*; PriA SSB inh: -9; Sa ugtP lethal: 60; CCHFV vOTU inh: -5

How did CCCCn1c(NC(=O)c2ccco2)c(S(=O)(=O)c2ccc(C)cc2)c2nc3ccccc3nc21 do in these assays?
DUSP3 inh: 29; RN4220 kill: 2; PriA SSB inh: -8; Sa ugtP lethal: -10; CCHFV vOTU inh: -12

What do the screens show for `Cc1cc(C)cc(NC(=O)COC(=O)CCCNC(=O)c2ccc(Cl)cc2)c1`?
DUSP3 inh: 19; RN4220 kill: -4; PriA SSB inh: -14; Sa ugtP lethal: 99*; CCHFV vOTU inh: -2

What do the screens show for `CCCc1cc(=O)[nH]c(-n2nc(C)cc2NC(=O)C(C)(C)CCl)n1`?
PriA SSB inh: 44*

Results for CCc1nnc(N/N=C/c2c(Cl)cccc2Cl)n1N ?
DUSP3 inh: 8; CCHFV vOTU inh: 77*

Results for CCc1c(C)nc(SCC(=O)Nc2ccc(Br)cc2)[nH]c1=O ?
DUSP3 inh: 32; RN4220 kill: 9; PriA SSB inh: 101*; Sa ugtP lethal: 3; CCHFV vOTU inh: 6

How did Cc1ccc(OCC(=O)Nc2ccc(S(=O)(=O)Nc3ccccn3)cc2)c(C)c1 do in these assays?
DUSP3 inh: 56*; RN4220 kill: 2; PriA SSB inh: -11; Sa ugtP lethal: 0; CCHFV vOTU inh: 9

How did COC(=O)c1ccc(C)c(-n2c(N)c(C(=O)N3CCCCC3)sc2=S)c1 do in these assays?
PriA SSB inh: 19

How did COc1ccc(C=NNc2ccc(S(=O)(=O)Nc3ccccc3C(=O)O)cc2[N+](=O)[O-])c(OC)c1 do in these assays?
RN4220 kill: 20; PriA SSB inh: 46*; Sa ugtP lethal: 78

How did O=C(C#Cc1cccc([N+](=O)[O-])c1)c1ccccc1 do in these assays?
DUSP3 inh: 12; RN4220 kill: 75; Sa ugtP lethal: 98*

Results for COc1cccc([C@@H]2CC(c3cccs3)=NN2C(=O)CSC2CCCCC2)c1OC ?
PriA SSB inh: -11

How did O=S(=O)(NC1CCC(Oc2ncccn2)CC1)C1CC1 (centres undefined) do in these assays?
PriA SSB inh: -5

What do the screens show for `Cc1oncc1C(=O)NCCn1ccnc1-c1ncccn1`?
PriA SSB inh: 46*

How did COc1ccccc1-c1cc2c(SCC(=O)Nc3ccccc3Br)nccn2n1 do in these assays?
PriA SSB inh: 0

Results for CS(=O)(=O)c1ccc(-c2nnc(NC(=O)c3cc(Cl)ccc3Cl)o2)cc1 ?
PriA SSB inh: 1

Results for CCCCCC[n+]1c(-c2ccccc2)csc1Nc1ccccc1 ?
DUSP3 inh: 13; RN4220 kill: 0; PriA SSB inh: -4; Sa ugtP lethal: 88*; CCHFV vOTU inh: 18

Results for CCC(C)c1ccccc1OCC(O)CN1CCN(CCN2C(=O)c3cccc4cccc(c34)C2=O)CC1 (centres undefined) ?
PriA SSB inh: 46*!

How did c1cnn(CCN2CCOCC2)c1 do in these assays?
PriA SSB inh: -2

Results for Cc1cc(N2C(=O)C(O)=C(C(=O)c3ccco3)C2c2ccc(Cl)cc2)no1 (centres undefined) ?
DUSP3 inh: 6; RN4220 kill: 87*; PriA SSB inh: -2; Sa ugtP lethal: 73; CCHFV vOTU inh: 15

How did C=CCCC(=O)N1CCC(N2CCCC2COCc2ccccc2)CC1 (centres undefined) do in these assays?
PriA SSB inh: -12

Results for CCCn1c(=O)c(C(=O)NCc2ccccc2)c(O)c2ccccc21 ?
DUSP3 inh: 19; PriA SSB inh: 1; CCHFV vOTU inh: -16

How did O=C(NC(=S)Nc1ccc2c(c1)OCO2)c1ccc(Cl)cc1 do in these assays?
DUSP3 inh: 5; RN4220 kill: 5; PriA SSB inh: -8; Sa ugtP lethal: 88*; CCHFV vOTU inh: 17

Results for COc1ccc(Br)c(C(=O)N2CC(N3C(=O)CCC3=O)C2)c1 ?
PriA SSB inh: -16

How did CCNc1nc(NCC)n2c(SCC(=O)Nc3ccc(C(=O)OCC)cc3)nnc2n1 do in these assays?
PriA SSB inh: -25

How did O=C(c1ccccc1)c1ccc(OCC(O)CNc2ccc(F)cc2)cc1 (centres undefined) do in these assays?
PriA SSB inh: 57*

Results for CC(C)(C)c1ccc(OCC(O)CN(CCO)CC(O)Cn2ccc3ccccc32)cc1 (centres undefined) ?
DUSP3 inh: 12; RN4220 kill: 4; PriA SSB inh: 4; Sa ugtP lethal: -3; CCHFV vOTU inh: 13

Results for COc1ccc(C2=NOC(C(=O)N3CCN(C(=O)c4ccco4)CC3)C2)cc1OC (centres undefined) ?
DUSP3 inh: 5; RN4220 kill: -3; PriA SSB inh: -4; Sa ugtP lethal: 0; CCHFV vOTU inh: 3

What do the screens show for `CSc1nc(Cc2ccccc2)nc2ccccc12`?
DUSP3 inh: 53*; RN4220 kill: 7; PriA SSB inh: -46; Sa ugtP lethal: 33; CCHFV vOTU inh: -5

What do the screens show for `CCOC(=O)C1=C(C)N(CCCCCC(=O)O)C(=O)NC1c1ccc([N+](=O)[O-])cc1` (centres undefined)?
DUSP3 inh: 52*; RN4220 kill: 8; PriA SSB inh: -5; Sa ugtP lethal: 3; CCHFV vOTU inh: 2

What do the screens show for `CCn1c(SCC(=O)Nc2nc(-c3ccc(C)cc3)cs2)nnc1-c1ccccc1`?
DUSP3 inh: 30; RN4220 kill: -9; PriA SSB inh: -16; Sa ugtP lethal: 4; CCHFV vOTU inh: 10

How did Cc1ccccc1-c1ccc(N2CCN(C(=O)c3ccccc3F)CC2)nn1 do in these assays?
PriA SSB inh: -7

Results for Nc1nc2c(s1)-c1cccc3cccc-2c13 ?
PriA SSB inh: 66*

How did O=C(NCCCn1nc(-c2ccccc2)ccc1=O)c1ccc2ccccc2n1 do in these assays?
PriA SSB inh: -7

What do the screens show for `O=C(C=Cc1ccc(Cl)cc1)c1ccc([N+](=O)[O-])o1`?
RN4220 kill: 79; Sa ugtP lethal: 99*

How did COc1ccc(NS(=O)(=O)c2ccc(O)c(NC(=O)c3cc4c(C)nn(-c5ccc(F)cc5)c4s3)c2)cc1 do in these assays?
DUSP3 inh: -7; RN4220 kill: 83; PriA SSB inh: -7; Sa ugtP lethal: 84*

Results for Cc1ccc(C)c2nc(SCC(=O)NCc3cccs3)c(C#N)cc12 ?
DUSP3 inh: 53*; RN4220 kill: 0; PriA SSB inh: -11; Sa ugtP lethal: 0; CCHFV vOTU inh: 9

What do the screens show for `O=C(CCSc1nnnn1-c1ccccc1)Nc1cccc(-c2nc3ccccc3s2)c1`?
PriA SSB inh: 3

What do the screens show for `Cn1ccc(C(=O)Nc2ccc(Cl)cc2C(=O)c2ccccc2)n1`?
PriA SSB inh: -8

How did O=C(Nc1nc(-c2ccccn2)cs1)c1ccc(Oc2ccc(C(=O)Nc3nc(-c4ccccn4)cs3)cc2)cc1 do in these assays?
PriA SSB inh: 25

What do the screens show for `COc1ccccc1[C@H](CNS(=O)(=O)c1ccc(C)s1)OC`?
PriA SSB inh: -8
